# Laboratory results: PMC8384837, “Expanding the binding specificity for RNA recognition by a PUF domain”
# Substitutions are numbered along the chain they refer to.
# Legend:
# Assay in all cases: yeast three-hybrid, YBZ-1, SC-Leu-His + 0.5 mM 3-AT, 4 days
# Conditions in all cases: tags: N-Gal4 AD-HA kept; label: inside an RPR1-promoter hybrid RNA with tandem MS2 sites; ssRNA
# PUM1 PUF domain R5-RMR = PUM1 PUF domain R5-RMR (Homo sapiens, UniProt Q14671 828-1176, C1007R;R1008M;Q1011R)
# How it was run: (§1)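 The interaction score is the log change in how often each variant appears, from input to selection. Frequencies came from PCR-amplified, Illumina-sequenced repeat regions of Pumilio-1 PUF domain libraries grown in strain YBZ-1 (LexA–MS2 coat fusion, HIS3 reporter) alongside matching RNA elements. Input plates were SC-Leu and selection plates were SC-Leu-His + 0.5 mM 3-AT, each for four days, and the log2 calculation used a pseudocount of 1 where a variant was absent.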
# PUM1 PUF domain R1-QWR = PUM1 PUF domain R1-QWR (Homo sapiens, UniProt Q14671 828-1176, S863Q;R864W;Q867R)
# How it was run: as §1
# PUM1 PUF domain R7-KRV = PUM1 PUF domain R7-KRV (Homo sapiens, UniProt Q14671 828-1176, S1079K;N1080R;E1083V)
# How it was run: as §1
# PUM1 PUF domain R6-GFQ = molecular target: T1, PUM1 PUF domain R6-GFQ (Homo sapiens, UniProt Q14671 828-1176, N1043G;Y1044F)
# T1 sequence: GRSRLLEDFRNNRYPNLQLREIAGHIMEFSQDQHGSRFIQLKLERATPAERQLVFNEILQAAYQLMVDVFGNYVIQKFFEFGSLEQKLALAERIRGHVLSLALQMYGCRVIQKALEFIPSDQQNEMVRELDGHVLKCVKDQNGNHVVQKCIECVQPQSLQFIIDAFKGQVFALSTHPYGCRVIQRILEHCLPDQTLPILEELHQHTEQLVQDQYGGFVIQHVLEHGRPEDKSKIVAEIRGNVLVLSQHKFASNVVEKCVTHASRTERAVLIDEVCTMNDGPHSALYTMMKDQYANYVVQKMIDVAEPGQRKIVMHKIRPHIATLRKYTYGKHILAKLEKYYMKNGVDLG
# How it was run: as §1
# PUM1 PUF domain R4-MPH = PUM1 PUF domain R4-MPH (Homo sapiens, UniProt Q14671 828-1176, N971M;H972P;Q975H)
# How it was run: as §1
# PUM1 PUF domain R8-RWE = PUM1 PUF domain R8-RWE (Homo sapiens, UniProt Q14671 828-1176, N1122R;Y1123W;Q1126E)
# How it was run: as §1
# PUM1 PUF domain R6-TWK = molecular target: T2, PUM1 PUF domain R6-TWK (Homo sapiens, UniProt Q14671 828-1176, N1043T;Y1044W;Q1047K)
# T2 sequence: T1 sequence with G216T, F217W, Q220K
# How it was run: as §1
# PUM1 PUF domain R5-NRV = PUM1 PUF domain R5-NRV (Homo sapiens, UniProt Q14671 828-1176, C1007N;Q1011V)
# How it was run: as §1
# PUM1 PUF domain R8-KKV = PUM1 PUF domain R8-KKV (Homo sapiens, UniProt Q14671 828-1176, N1122K;Y1123K;Q1126V)
# How it was run: as §1
# PUM1 PUF domain R3-RAP = PUM1 PUF domain R3-RAP (Homo sapiens, UniProt Q14671 828-1176, C935R;R936A;Q939P)
# How it was run: as §1
sequence,measurement,setting,value
GGCUAGAACUAGUGGAUCCCCCGGCGCCCGGCGGCUCGAGCCCGGGUAAGUGUCAAUAGUCUGCAUGCCGCCGGGCGCCAUGCCUGCAGGUCGACUCUAGAAAACAUG,binding signal,PUM1 PUF domain R5-RMR,3.2 log2 enrichment (interaction score)
GGCUAGAACUAGUGGAUCCCCCGGCGCCCGGCGGCUCGAGCCCGGGUAAGUGUUAAUAGUCUGCAUGCCGCCGGGCGCCAUGCCUGCAGGUCGACUCUAGAAAACAUG,binding signal,PUM1 PUF domain R5-RMR,2.49 log2 enrichment (interaction score)
GGCUAGAACUAGUGGAUCCCCCGGCGCCCGGCGGCUCGAGCCCGGGUAAGUGUAAAUCGUCUGCAUGCCGCCGGGCGCCAUGCCUGCAGGUCGACUCUAGAAAACAUG,binding signal,PUM1 PUF domain R1-QWR,8.29 log2 enrichment (interaction score)
GGCUAGAACUAGUGGAUCCCCCGGCGCCCGGCGGCUCGAGCCCGGGUAAGUGUAAAUUGUCUGCAUGCCGCCGGGCGCCAUGCCUGCAGGUCGACUCUAGAAAACAUG,binding signal,PUM1 PUF domain R1-QWR,3.12 log2 enrichment (interaction score)
GGCUAGAACUAGUGGAUCCCCCGGCGCCCGGCGGCUCGAGCCCGGGUAAGUCUAAAUAGUCUGCAUGCCGCCGGGCGCCAUGCCUGCAGGUCGACUCUAGAAAACAUG,binding signal,PUM1 PUF domain R7-KRV,5.35 log2 enrichment (interaction score)
GGCUAGAACUAGUGGAUCCCCCGGCGCCCGGCGGCUCGAGCCCGGGUAAGUGAAAAUAGUCUGCAUGCCGCCGGGCGCCAUGCCUGCAGGUCGACUCUAGAAAACAUG,binding signal,PUM1 PUF domain R6-GFQ,0.48 log2 enrichment (interaction score)
GGCUAGAACUAGUGGAUCCCCCGGCGCCCGGCGGCUCGAGCCCGGGUAAGUGUAAAUAGUCUGCAUGCCGCCGGGCGCCAUGCCUGCAGGUCGACUCUAGAAAACAUG,binding signal,PUM1 PUF domain R4-MPH,3.32 log2 enrichment (interaction score)
same,binding signal,PUM1 PUF domain R6-GFQ,6.29 log2 enrichment (interaction score)
same,binding signal,PUM1 PUF domain R8-RWE,3.03 log2 enrichment (interaction score)
same,binding signal,PUM1 PUF domain R6-TWK,2.26 log2 enrichment (interaction score)
same,binding signal,PUM1 PUF domain R5-NRV,2.44 log2 enrichment (interaction score)
GGCUAGAACUAGUGGAUCCCCCGGCGCCCGGCGGCUCGAGCCCGGGUAAGCGUAAAUAGUCUGCAUGCCGCCGGGCGCCAUGCCUGCAGGUCGACUCUAGAAAACAUG,binding signal,PUM1 PUF domain R8-RWE,4.69 log2 enrichment (interaction score)
same,binding signal,PUM1 PUF domain R8-KKV,2.53 log2 enrichment (interaction score)
GGCUAGAACUAGUGGAUCCCCCGGCGCCCGGCGGCUCGAGCCCGGGUAAGUGUAAUUAGUCUGCAUGCCGCCGGGCGCCAUGCCUGCAGGUCGACUCUAGAAAACAUG,binding signal,PUM1 PUF domain R3-RAP,3.87 log2 enrichment (interaction score)
GGCUAGAACUAGUGGAUCCCCCGGCGCCCGGCGGCUCGAGCCCGGGUAAGUGUGAAUAGUCUGCAUGCCGCCGGGCGCCAUGCCUGCAGGUCGACUCUAGAAAACAUG,binding signal,PUM1 PUF domain R5-NRV,2.59 log2 enrichment (interaction score)
